# Experimental data: paper PMC4336329 (PLoS ONE, 2015)
# Among all 310,000 compounds or so, about 14,000 (4.5%) showed an effect of 50% or more. The effect is printed as a negative number. Many of the other results were omitted from the sample, so strong results are more common in it than they were.
# Molecular target: human ether-à-go-go-related gene (hERG) potassium channel (human, UniProt Q12809)
# Experiment: primary screen, population patch clamp on CHO cells stably expressing hERG; higher = less effect of the substance
# 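Further: peak tail current of the secondary pulse compared with the same well before compound.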
# Sequence of human ether-à-go-go-related gene (hERG) potassium channel (Q12809 whole entry, looked up): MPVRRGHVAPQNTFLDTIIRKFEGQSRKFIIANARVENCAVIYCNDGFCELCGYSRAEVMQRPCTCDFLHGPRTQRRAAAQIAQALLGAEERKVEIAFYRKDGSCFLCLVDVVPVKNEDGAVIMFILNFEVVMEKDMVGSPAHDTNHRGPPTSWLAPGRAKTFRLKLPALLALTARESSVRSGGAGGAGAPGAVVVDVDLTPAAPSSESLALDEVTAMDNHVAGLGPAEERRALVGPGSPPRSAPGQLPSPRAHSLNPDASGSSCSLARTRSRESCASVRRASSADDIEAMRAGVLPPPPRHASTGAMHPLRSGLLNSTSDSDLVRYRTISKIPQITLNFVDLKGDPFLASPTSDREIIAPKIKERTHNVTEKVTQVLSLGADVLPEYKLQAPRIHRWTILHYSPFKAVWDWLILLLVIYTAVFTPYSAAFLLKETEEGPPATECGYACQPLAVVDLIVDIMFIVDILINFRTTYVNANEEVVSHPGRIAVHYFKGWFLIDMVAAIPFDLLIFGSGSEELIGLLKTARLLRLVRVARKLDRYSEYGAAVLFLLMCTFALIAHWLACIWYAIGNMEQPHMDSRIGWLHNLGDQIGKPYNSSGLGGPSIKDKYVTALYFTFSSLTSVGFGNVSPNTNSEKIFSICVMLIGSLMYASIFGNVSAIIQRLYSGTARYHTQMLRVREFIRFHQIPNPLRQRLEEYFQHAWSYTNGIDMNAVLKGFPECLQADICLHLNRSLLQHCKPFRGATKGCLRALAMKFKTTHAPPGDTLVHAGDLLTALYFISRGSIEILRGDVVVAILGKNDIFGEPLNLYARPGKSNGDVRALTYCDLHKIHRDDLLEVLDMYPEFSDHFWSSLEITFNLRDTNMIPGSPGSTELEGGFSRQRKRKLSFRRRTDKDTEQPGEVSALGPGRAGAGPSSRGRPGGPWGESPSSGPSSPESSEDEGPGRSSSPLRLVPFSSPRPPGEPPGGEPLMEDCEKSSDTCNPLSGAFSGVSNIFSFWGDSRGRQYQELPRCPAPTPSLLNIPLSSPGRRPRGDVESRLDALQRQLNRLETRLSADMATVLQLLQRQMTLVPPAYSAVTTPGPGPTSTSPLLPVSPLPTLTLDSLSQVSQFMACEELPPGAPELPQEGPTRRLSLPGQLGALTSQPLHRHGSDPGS
row,SMILES,"hERG current change (%, negative = inhibition) at 10uM [%]"
1,CCOc1ccc(NC(=O)COC(=O)CC2CCCCC2)cc1,-6.75
2,COc1ccc2oc(C(=O)N(C)Cc3ccc4c(c3)OCCO4)c(C)c2c1,-10.5
3,COc1ccc(Cl)cc1NC(=O)CSc1nnc(Cc2cccn2C)n1-c1ccc(F)cc1,-34.6
4,c1cnc2c(SCc3ccc(-c4nnco4)cc3)cccc2c1,1.45
5,CC(=O)N1N=C(c2ccc(NS(C)(=O)=O)cc2)CC1c1ccc2nccnc2c1 (stereo not drawn),-63.2
6,Cc1cccn2c(=O)c3cc(C#N)c(=NC(=O)c4cccs4)n(CCCOC(C)C)c3nc12,-80.7
7,Cc1ccccc1N1CCN(S(=O)(=O)c2ccccc2)CC1,0.732
8,O=C(OCc1cn(-c2ccc(Cl)c(Cl)c2)nn1)c1ccccc1Cl,-5.05
9,CCOC(=O)COc1ccc(C(=O)Nc2cccc(Cl)c2C)cc1,18.9
10,O=C(CNS(=O)(=O)c1ccc(Br)cc1)N1CCN(Cc2ccccc2)CC1,-17.2
11,COc1ccc(NC(C)=O)cc1S(=O)(=O)N1CCN(Cc2cccs2)CC1,-3.53
12,CC(C)CCNC(=O)/C=C/c1ccc(Br)cc1,0.187
13,CCN1CCc2c(sc(NC(=O)C3CCCCC3)c2C(=O)OC)C1.Cl,-17.4
14,CCCCCCCNC(=O)C1(CC2CC(c3cccc(Br)c3)=NO2)CCN(C(=O)c2ccccc2)CC1 (stereo not drawn),-71
15,O=C(Nc1nc2ccccc2n1CCN1CCCCC1)C1CCCCC1,-61.2
16,CN1CCc2c(OCC(=O)NC3CCCCC3)cccc2C1=O,13.6
17,CCc1c(C)nc2ncnn2c1N1CCC(C(=O)Nc2cccc(C(C)=O)c2)CC1,-22.6
18,O=C(CN1CCN(c2ccccc2)CC1)N/N=C/c1cccc(F)c1,4.27
19,O=C([O-])/C=C1\CCCc2ccccc2C1O.[Na+] (stereo not drawn),18.4
20,CC(C)(Oc1ccc(Cl)cc1)C(=O)NC1CCN(Cc2ccccc2)CC1,-70.4
21,COCCCNC(=O)Cn1cc2c(n1)CCC(C)C2 (stereo not drawn),1.99
22,Cc1ccc(OCC(=O)NCCNC(=O)COc2ccc(C)cc2)cc1,9.34

row,SMILES,"hERG current change (%, negative = inhibition) at 10uM [%]"
1,Cc1oc(-c2ccc(Cl)cc2)nc1CN1CCCC(C(=O)NCc2ccco2)C1 (stereo not drawn),-71.9
2,CC1CCCCN1Cc1c(O)ccc2c(=O)c(-c3nc4ccccc4s3)coc12 (stereo not drawn),-48
3,Cc1ccc(CNS(=O)(=O)c2cc(F)ccc2CN2C(=O)c3cccnc3C2=O)o1,-9.97
4,O=C(O)/C=C/C(=O)Nc1ccc(Cl)cc1C(=O)c1ccccc1,-7.6
5,CCOC(=O)c1cnc2ccc(OCC)cc2c1NCc1ccccc1,-40.3
6,CCCCn1c(N)c(N(CCOC)C(=O)CSCc2c(C)noc2C)c(=O)[nH]c1=O,17.1
7,CCOC(=O)c1c(C)[nH]c(C(=O)N/N=C/c2ccc(OC)c(OC)c2)c1C,12.7
8,COc1ccc(CCNC(=O)COC(=O)C2COc3ccccc3O2)cc1 (stereo not drawn),-0.23
9,Cc1cc(NC(=O)c2ccc(F)cc2)ccc1NC(=O)c1ccco1,2.98
10,CCO[C@@H]1OC(C(=O)N2CCN(Cc3ccccc3)CC2)=C[C@H](c2cn(C(C)=O)c3ccccc23)[C@H]1CCCO,-37.9
11,O=C(O)CN1C(=O)CSc2ccccc21,-30.6
12,COc1ccc(OC(C)C(=O)Nc2cccc([N+](=O)[O-])c2)cc1 (stereo not drawn),-58.8
13,Cc1csc(SCCN2C(=O)c3ccccc3C2=O)n1,2.6
14,COc1cc(C(=O)NCCCNc2ccc([N+](=O)[O-])cc2)cc(OC)c1OC,-57.6
15,O=C(Cc1ccccc1)N1CCN(C2CCCC2)CC1,0.401
16,O=C(COC(=O)CNC(=O)c1ccc([N+](=O)[O-])o1)Nc1ncc(C(F)(F)F)cc1Cl,-58.3
17,Cn1c(-[n+]2c(-c3ccccc3)cc(-c3ccccc3)cc2-c2ccccc2)nc2cc([N+](=O)[O-])ccc21.[I-],-12.2
18,O=C(CCN1CCOCC1)c1ccc(Cl)cc1,28.3
19,O=c1oc2ccccc2c(O)c1C=Nc1cccnc1,12.2
20,O=C1C2CCCN2C(=O)N1CCCN1CCN(c2ccc([N+](=O)[O-])cc2)CC1 (stereo not drawn),-68.3
21,CC(C)(O)C#Cc1ccc(C(=O)N2CCN(c3ccc(F)cc3)CC2)cc1,-11.4
22,Cc1ccc(NC(=O)COC(=O)CNC(=O)c2cccc([N+](=O)[O-])c2)cc1S(=O)(=O)N1CCCCCC1,-49.1

row,SMILES,"hERG current change (%, negative = inhibition) at 10uM [%]"
1,COc1ccc2nc(NC(=O)Cn3cnc4ccccc4c3=O)sc2c1,-4.49
2,COC(=O)c1cccc(NCN2C(=O)c3ccccc3C2=O)c1,1.11
3,O=C(O)/C(=C\c1ccc2ccccc2c1)c1cccc2ccccc12,6.53
4,COc1ccc(CCC(=O)NCc2cn3ccc(C)cc3n2)cc1,-52
5,Cn1c(C(=O)NC2CC2)cc(=O)n(C)c1=O,-8
6,CN(C)CCNc1ncnc2ccccc12.Cl,7.66
7,O=C(CCCn1c(=S)[nH]c2cc3c(cc2c1=O)OCO3)N1CCN(c2ccccc2F)CC1,20.6
8,Cc1c(C(=O)NCc2cccnc2)sc2nc(-c3ccccc3)cn12,-55.2
9,O=C(Nc1nc2ccccc2[nH]1)c1ccc(Cl)c([N+](=O)[O-])c1,0.857
10,CC(C)[C@H](NC(=O)c1cccc(S(=O)(=O)N2CCCC2)c1)c1nc2ccccc2[nH]1,9.05
11,COc1ccccc1NC(=S)NC(=O)C(C)(C)C,-9.31
12,CC1(C)CC(N2CCCCC2)=CC(=[N+]2CCCCC2)C1.[I-],8.09
13,CN1CCN(Cc2c(C(=O)N/N=C/c3cccc(Br)c3)nnn2-c2nonc2N)CC1,-74.8
14,O=C(CN1CCN(S(=O)(=O)c2ccc(F)c(Cl)c2)CC1)N1CCc2ccccc21,-34.7
15,CCc1ccc(C(C)NC(=O)/C(C#N)=C\c2cn[nH]c2-c2ccccc2)cc1 (stereo not drawn),-1.91
16,COc1ccc(-c2noc(CCC(=O)NCCc3cccc(C)c3)n2)cc1,-0.562
17,CCN(CCCNC(=O)COc1cc(=O)n(CC)c2ccccc12)c1ccccc1,-52.5
18,CCC1C2CC3C4N(C)c5ccccc5C45CC(C2C5O)N3[C@@H]1O (stereo partly drawn),-28.5
19,OC(CNCc1ccccc1)c1ccccc1 (stereo not drawn),4.68
20,COc1ccc(OCC(=O)N2CCN(C(=O)c3ccc([N+](=O)[O-])cc3)CC2)cc1,-67.2
21,CCC(=O)NC(NC(=S)Nc1ccccc1Br)C(Cl)(Cl)Cl (stereo not drawn),18.2
22,C[C@H]1C(=O)N(C)CCN1Cc1cn(C)nc1-c1ccc(Oc2ccccc2)cc1,-4.92
